Unmarked numbers belong to inactive results. The source made the active and inactive calls. Calls come from the whole dose curve; as a rule, active = well fitted curve in the direction sought with a large enough effect in the repeat runs; inconclusive = weak or mixed curves; inactive = flat fitted curve, though single readings scatter.
% is set by controls: 0 for no effect and ±100 for the full control effect.

The nature of this assay: qHTS assay to test for compound auto fluorescence at 590 nm (red) in HepG2 cell free culture (AID 720684). The conditions noted are these: cell-free medium autofluorescence, red 540/590 nm; series mostly up to 46 µM; fluorescence, % of Rose Bengal: at the top concentration. A digest of the protocol: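 Auto fluorescence equivalency versus Rose Bengal sodium, red channel Ex/Em 540/590 nm; compounds in cell-free MEM/10% FBS; DMSO vehicle control.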
Background: In qHTS, concentration-response curves come from the screen itself.
Take `CCN(CC)CCOc1ccc(-c2nc3cc(Cl)ccc3s2)cc1`: the “fluorescence, % of Rose Bengal” value was 0.0212%. The same measure, in the same setting: with `O=C(O)CCC/C=C\C[C@@H]1[C@@H](/C=C/[C@@H](O)COc2cccc(C(F)(F)F)c2)[C@H](O)C[C@@H]1O` the figure was -0.0011%; with `OCC(O)COc1ccc(Cl)cc1` (centres undefined), -0.0017%; with `CC(Oc1ccccc1)C(=O)N[C@@H]1C(=O)N2[C@@H]1SC(C)(C)[C@@H]2C(=O)O` (some centres undefined), -0.436% [at 18.6 µM]. As to `C=CCNC1=C2C[C@@H](C)C[C@H](OC)[C@H](O)[C@@H](C)/C=C(\C)[C@H](OC(N)=O)[C@@H](OC)/C=C\C=C(/C)C(=O)NC(=CC1=O)C2=O`, the “fluorescence, % of Rose Bengal” value is -0.107%. For the compound `COCC(=O)Nc1cc(Sc2ccccc2)ccc1N=C(NC(=O)OC)NC(=O)OC`, the “fluorescence, % of Rose Bengal” value was 0.0403%. As to `CCCCCCCCCCCCCCCC(=O)OC[C@@H](O)[C@H]1OC[C@H](O)[C@H]1O`, the “fluorescence, % of Rose Bengal” value was 0.0192%. As to `CCN(CC)Cc1cc(Nc2ccnc3cc(Cl)ccc23)ccc1O`, the “fluorescence, % of Rose Bengal” value was -0.0758% [at 18.6 µM]. As to `C=CC[C@@H]1/C=C(\C)C[C@H](C)C[C@H](OC)[C@H]2O[C@@](O)(C(=O)C(=O)N3CCCC[C@H]3C(=O)O[C@H](/C(C)=C/[C@@H]3CC[C@@H](O)[C@H](OC)C3)[C@H](C)[C@@H](O)CC1=O)[C@H](C)C[C@@H]2OC`, the “fluorescence, % of Rose Bengal” value is 0.0329%. On to `CN(C)CCC=C1c2ccccc2C(C)(C)c2ccccc21`, for which the “fluorescence, % of Rose Bengal” value is -0.172%.

In the case of `CN1CC(O)c2cc(N=NC(N)=O)c(O)cc21` (centres undefined), the “fluorescence, % of Rose Bengal” value is -0.0366%. As for `CCOC(=O)Cc1cccc(-c2cc(CCCCCCc3ccc(O[C@H]4O[C@H](COC(C)=O)[C@@H](OC(C)=O)[C@H](OC(C)=O)[C@@H]4OC(C)=O)c(-c4cccc(CC(=O)OCC)c4)c3)ccc2O[C@H]2O[C@H](COC(C)=O)[C@@H](OC(C)=O)[C@H](OC(C)=O)[C@@H]2OC(C)=O)c1`, the “fluorescence, % of Rose Bengal” value is -0.0093%. In the case of `CCCC(=O)O[C@]1(C(=O)COC(C)=O)CC[C@H]2[C@@H]3C[C@H](F)C4=CC(=O)C=C[C@]4(C)[C@@]3(F)[C@@H](O)C[C@@]21C`, the “fluorescence, % of Rose Bengal” value was 0.0311%. As for `C=C1CC2C3CCC4=CC(=O)C=C[C@]4(C)[C@@]3(F)[C@@H](O)C[C@]2(C)[C@@]1(O)C(=O)COC(C)=O` (some centres undefined), the “fluorescence, % of Rose Bengal” value was -0.218%. For `C[C@H]1[C@@H](OC(=O)CCC(=O)O)O[C@@H]2OC3(C)CC[C@H]4[C@H](C)CC[C@@H]1[C@@]24OO3`, the “fluorescence, % of Rose Bengal” value is -0.363%. `OCCO[C@@H]1[C@@H](O)[C@H](O)[C@@H](CO)O[C@@H]1O`: the “fluorescence, % of Rose Bengal” value is -0.0135%. Regarding `CN[C@@H]1[C@H](O[C@H]2[C@H](O[C@H]3[C@H](O)[C@@H](O)[C@H](N=C(N)N)[C@@H](O)[C@@H]3N=C(N)N)O[C@@H](C)[C@]2(O)C=O)O[C@@H](CO)[C@H](O)[C@H]1O`, the “fluorescence, % of Rose Bengal” value is -0.0037%. Regarding `O=C(Cc1cccs1)N[C@@H]1C(=O)N2C(C(=O)[O-])=C(C[n+]3ccccc3)CS[C@H]12`, the “fluorescence, % of Rose Bengal” value was 0.0631%. For `Clc1cc(Cl)c(OCC#CI)cc1Cl`, the “fluorescence, % of Rose Bengal” value is -0.0959%. Still for that read-out and setting: the result for `C[N@+]12CCCC[C@@H]1CCC(=C(c1cccs1)c1cccs1)C2` reads -0.0084%; that for `CC1(O)CCC(C(C)(C)O)CC1` (centres undefined), -0.433%; that for `CC#CCC(C)[C@H](O)/C=C/[C@@H]1[C@H]2c3cccc(CCCC(=O)O)c3O[C@H]2C[C@H]1O` (some centres undefined), -0.19%. Take `CCN(CC)CCCC(C)Nc1cc(/C=C/c2ccccc2Cl)nc2cc(Cl)ccc12` (centres undefined): the “fluorescence, % of Rose Bengal” value is -0.152%. As to `CCCCC(=O)OCC(=O)[C@]1(O)Cc2c(O)c3c(c(O)c2[C@@H](O[C@H]2C[C@H](NC(=O)C(F)(F)F)[C@H](O)[C@H](C)O2)C1)C(=O)c1c(OC)cccc1C3=O`, the “fluorescence, % of Rose Bengal” value was 1.5%. Same read-out and setting: with `CC1(C)S[C@@H]2[C@H](NC(=O)C3(N)CCCCC3)C(=O)N2[C@H]1C(=O)O` the figure was -0.178%; with `CC[C@]1(O)CC2CN(CCc3c([nH]c4ccccc34)[C@@](C(=O)OC)(c3cc4c(cc3OC)N(C)[C@H]3[C@@](O)(C(N)=O)[C@H](O)[C@]5(CC)C=CCN6CC[C@]43[C@@H]65)C2)C1` (some centres undefined), 0.143%. Consider `CC(=O)Nc1ccc(NC(=S)NC(=O)c2ccc(C(C)(C)C)cc2)cc1`, for which the “fluorescence, % of Rose Bengal” value is -0.256%.

Turning to `CO[C@H]1O[C@@H]2O[C@@]3(C)CC[C@H]4[C@H](C)CC[C@@H]([C@H]1C)[C@@]24OO3`, the “fluorescence, % of Rose Bengal” value was 0.699%. Same read-out and setting: with `OC(CN1CCCCC1)c1cc(-c2ccccc2)on1` (centres undefined) the figure was -0.0016%; with `CC(C)(C)C1(O)CCN2CC3c4ccccc4CCc4cccc(c43)C2C1` (centres undefined), 0.0367%. On the same count and under the same terms, with `NC[C@@H]1O[C@H](O[C@H]2[C@@H](O)[C@H](O[C@@H]3[C@@H](O)[C@H](N)C[C@H](N)[C@H]3O[C@H]3O[C@H](CO)[C@@H](O)[C@H](O)[C@H]3N)O[C@@H]2CO)[C@H](N)[C@@H](O)[C@@H]1O` the figure was -0.11%; with `CN(C)c1ccc(C(=C2C=CC(=[N+](C)C)C=C2)c2c(O)c(S(=O)(=O)[O-])cc3cc(S(=O)(=O)O)ccc23)cc1`, -0.283%; with `CCN(CC)CCOC(=O)c1ccc(N)cc1Cl`, -0.0163%. For the compound `CCCCCCCCCCCCCCCCCC(=O)[O][Al]`, the “fluorescence, % of Rose Bengal” value was 0.147%. Turning to `CCC(C)[C@H]1O[C@]2(C=C[C@@H]1C)C[C@@H]1C[C@@H](C/C=C(\C)[C@@H](O[C@H]3C[C@H](OC)[C@@H](O[C@H]4C[C@H](OC)[C@H](NC(C)=O)[C@H](C)O4)[C@H](C)O3)[C@@H](C)/C=C/C=C3\CO[C@@H]4[C@H](O)C(C)=C[C@@H](C(=O)O1)[C@]34O)O2` (some centres undefined), the Potency entry is “inactive”. As for `CC(C)NCC(O)COc1ccccc1-n1cccc1` (centres undefined), the “fluorescence, % of Rose Bengal” value is 0.0236%. `CC(C)(C)NC(=O)[C@H]1CC[C@H]2[C@@H]3CC=C4C=C(C(=O)O)CC[C@]4(C)[C@H]3CC[C@]12C`: the “fluorescence, % of Rose Bengal” value was 0.074%. Same read-out and setting: the result for `CC1=C(/C=C/C(C)=C/C=C/C(C)=C/C=C/C=C(C)/C=C/C=C(C)/C=C/C2=C(C)C(=O)CCC2(C)C)C(C)(C)CCC1=O` reads -0.106%; that for `CCOC(=O)c1cc(-c2ccccc2)nc2ccc(C)cc12`, 0.0576%.
